Records with an inconclusive call do not appear. A call without a number means that no potency is given here. Values without a mark were called inactive. Activity calls are given as the source filed them. Calls come from the whole dose curve; as a rule, active = well fitted inhibition curve with a large enough effect; inconclusive = small, poorly fitted or top-dose-only effect; inactive = flat fitted curve, though single readings scatter.
Assay: P-glycoprotein substrates identified in KB-8-5-11 adenocarcinoma cell line, qHTS therapeutic library screen (AID 1346987); note: nearly all actives have a fitted effect of over 65% in size; for activity change, negative = cytotoxicity: series mostly up to about 44 µM
Procedure, shortened: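 Luminescence from CellTiter-Glo, read 5 min after addition, quantified survival of KB-8-5-11 (P-gp-overexpressing) cells exposed to compounds for 72 h. AC50 was derived from concentration-response curves.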

| SMILES | Potency | activity change, negative = cytotoxicity |
| --- | --- | --- |
| CCOCCn1nc(CC)c2nc(N3CCC(C(=O)O)CC3)nc(Nc3cc(C)ccn3)c21 | inactive | – |
| COc1cc(Br)c(S(=O)(=O)Nc2ccc(C(F)(F)F)c(O[C@@H]3CCN(C)C3)c2)cc1OC | inactive | – |
| C[C@H](C/C=C/C(C)(C)O)[C@H]1CC[C@@]2(C)[C@@H]3[C@@H](O[C@@H]4O[C@H](CO)[C@@H](O)[C@H](O)[C@H]4O)C=C4C(CC[C@H](O)C4(C)C)[C@]3(C=O)CC[C@]12C (stereo not given in full) | inactive | – |
| CC(C)S(=O)(=O)N[C@H]1CCOC[C@@H]1c1ccc(-c2ccc(C#N)s2)cc1 | inactive | – |
| CC1=CC(=O)CC(C)(C)[C@@]1(O)CC[C@@H](C)O[C@@H]1O[C@H](CO)[C@@H](O)[C@H](O)[C@H]1O | inactive | – |
| COc1ccc(CC2C(=O)NC(C)C(=O)N(C)C3Cc4ccc(cc4)Oc4cc(ccc4OC4OC(CO)C(O)C(O)C4O)CC(C(=O)NC(C)C(=O)NC(C)C(=O)N2C)N(C)C3=O)cc1 (stereo not given) | – | -5.43% [at 9.29 µM] |
| C=CC1(C)C=C2CCC3C(C)(C)C(O[C@@H]4O[C@@H](CO)[C@H](O)[C@H]4O)CCC3(C)C2CC1O[C@@H]1O[C@H](C)[C@H](O)[C@H](O)[C@H]1O (stereo not given in full) | inactive | – |
| O=C1Nc2ccccc2C(O)(c2ccccc2)C1O (stereo not given) | inactive | – |
| COC(=O)Cc1cc2c(c([N+](=O)[O-])c1)N(C(=O)CC[C@H](N)C(=O)O)CC2 | inactive | – |
| CC[C@H]1OC(=O)[C@H](C)[C@@H](O[C@H]2C[C@@](C)(OC)[C@@H](O)[C@H](C)O2)[C@H](C)[C@@H](O[C@@H]2O[C@H](C)C[C@H](N(C)C)[C@H]2O)[C@](C)(O)C[C@@H](C)C(=O)[C@H](C)[C@H]2OC(=O)O[C@@]21C | inactive | – |

Source: PubChem BioAssay (NCATS)
